# Measured values published in PubChem BioAssay (NCI).
# The panel holds about 83,000 compounds, 20% with a hit somewhere; the sample as a whole holds those more often.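 Cell lines were cultured in 96-well plates, exposed to a single compound concentration, and assessed for percent growth 48 hours later.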 A number with no mark means an inactive call. Activity calls are given as the source filed them.
# Test system: CCRF-CEM leukemia
# Assay: NCI-60 one-dose screen, 48 h (100 = growth as untreated, 0 = no growth, -100 = all killed)
# Conditions: 10 µM unless noted
# Procedure: Growth inhibition of the CCRF-CEM human tumor cell line is measured as a screen for anti-cancer activity. Cells are grown in 96 well plates and exposed to the test compound for 48 hours. Compounds are tested at a single concentration, which is 10^-5 M for most compounds. The reported endpoint is percent growth (GI% or GIPRCNT), where numbers from 0 - 100% represent growth inhibition, and numbers from -100% - 0 represent cell death. For example, a value of 40 represents 60% growth inhibition. A value of 0 means no net growth occurred over the course of the experiment. A value of -40 indicates 40% of cells at the beginning of the experiment died by the end of the experiment. A value of -100 means all cells are dead at the end of the experiment.
# NCI-60 Human Tumor Cell Lines Screen was performed using the standard one-dose NCI protocol, which is described in more detail at https://dtp.cancer.gov/discovery_development/nci-60/default.htm.
# Compounds with GIPRCNT values below 10 were considered active. Activity score was based on GIPRCNT using the following formula: […]
# Score is 0 for GIPRCNT values of 100 or above, 50 for GIPRCNT values of 0, and 100 for GIPRCNT values of -100.
row,Compound,growth
1,O=C(Nc1cccc([N+](=O)[O-])c1)c1cccc(C(=O)Nc2cccc([N+](=O)[O-])c2)c1,116%
2,CCOC(=O)c1c(C)nc(C)c(C(=O)OCC)c1-c1cccnc1,102%
3,c1coc([C@@H]2C[C@@H]3Cc4ccc5ccccc5c4N2O3)c1,79%
4,C=C(C[C@](O)(C(=O)/C=C/c1ccc(Cl)cc1)C(=O)OC)c1ccccc1,40.8%
5,CN(CC(=O)Nc1nc2ccccc2[nH]1)S(=O)(=O)c1ccc(Cl)cc1,44.6%
6,CCCc1cc(=O)n2c(C(=O)Nc3ccccc3OC)c(C(=O)Nc3ccc(F)cc3)sc2n1,58.4% [30 µM]
7,COc1ccc(-c2nn(-c3ccccc3)cc2/C=C2\SC(=S)N(CCc3ccc(O)cc3)C2=O)cc1,76.5%
8,CCCCCCCCCCCCCCCCCC1=NC(C)(C)CN1CCO,-42.9% (active)
9,O=C(Nc1ccc(C2=NCCCN2)cc1)Nc1ccc(C2=NCCCN2)cc1,73%
10,OC(c1cc(C(F)(F)F)nc2c(C(F)(F)F)cccc12)C1CCCCN1 (stereo not given),65.2%
11,CCOC(=O)c1c(C)c(C(=O)OCC)n(C)c1C,84.9%
12,COC1=CC(c2ccc[nH]2)=N/C1=C\c1[nH]c(C)c(C(=O)CCC(=O)Oc2ccc3c(c2)CCC2C3CC[C@]3(C)C(=O)CC[C@@H]23)c1C (stereo not given in full),32.9%
13,O=C(Nc1nc(-c2ccccc2)cs1)c1cc(O)c(O)c(O)c1,9.11% (active)
14,COc1ccc2c(c1)C(=O)/C(=C/c1ccc([N+](=O)[O-])s1)O2,0.726% (active)
15,Cc1ccc(NC(=O)COC(=O)c2ccc(S(=O)(=O)N3CCCCCC3)cc2)cc1,135%
16,CC(C)c1nc(N(C)S(C)(=O)=O)nc(-c2ccc(F)cc2)c1/C=C/[C@@H](O)C[C@@H](O)CC(=O)O,104%
17,CCc1[nH]nc(-c2ccc(OC)cc2)c1-c1ccccc1OCCN(CC)CC,84.5%
18,COc1cc2c(cc1OCCCCCn1c(-c3ccc(OCc4ccccc4)cc3)nc3cc(N4CCOCC4)ccc31)N=C[C@@H]1CCCN1C2=O,8.03% (active)
19,CCCCSc1cc(C)nc(N)n1,91.7%
20,O=C(/C(=N/O)S(=O)(=O)c1ccccc1)c1cccs1,98.5%

row,Compound,growth
1,COc1cccc(C2C(C#N)=C(N)Oc3cc(OC)ccc32)c1 (stereo not given),-1.19% (active)
2,Nc1cc(Cl)c(S(N)(=O)=O)cc1S(N)(=O)=O,95.7%
3,NC(=O)N/N=C/c1ccc(Br)o1,108%
4,O=C1NCN(CCO)CN1,99.7%
5,COc1ccc2c(c1)nc(N)c1c3cc(OC)c(OC)cc3cn21,47.1%
6,CCOC(=O)c1cc(-c2cccnc2)nc2c(Cl)cc(Cl)cc12,88.9%
7,Nc1nc(SCC2(CCl)COC2)c2[nH]cnc2n1,101%
8,O=C1CC(=O)N(c2ccccc2)O1,110%
9,c1cnc2n[nH]c(Nc3ncnc4c3sc3ncccc34)c2c1,88.6%
10,O=[N+]([O-])c1ccc(Oc2cccc(C(F)(F)F)c2)c([N+](=O)[O-])c1,14.7%
11,Cc1[nH]n(C(N)=S)c(=O)c1N=Nc1ccc(F)c(Cl)c1,-8.05% (active)
12,O=C(Nc1ccc(Nc2ccncc2)cc1)c1ccc(Nc2ccnc3ccc([N+](=O)[O-])cc23)cc1[N+](=O)[O-],98.8%
13,CC(C)[C@H]1CC[C@H]2[C@@H](CC[C@H]3[C@](C)(CN)CCC[C@]23C)C1,48.3%
14,CCOC(=O)c1c(NC(=O)C2CCCCC2C(=O)O)sc2c1CCCC2 (stereo not given),99.6%
15,CC(C)(C)c1ccc(C(O)CCCN2CCC(C(O)(c3ccccc3)c3ccccc3)CC2)cc1 (stereo not given),-23.6% (active)
16,N#CCCCCCn1c2ccccc2c2c3c(c4c5ccccc5[nH]c4c21)C(=O)N(O)C3=O,-1.67% (active)
17,CC(CCC(=O)O)(NC(=O)c1ccc([N+](=O)[O-])cc1)C(=O)O (stereo not given),103%
18,CN(CCOc1ccc(CC2SC(=O)NC2=O)cc1)c1ccccn1 (stereo not given),108%
19,O=C(CN1CCCCC1)Sc1nnc2sc3ccccc3n12,104%
20,CCCCCCCC/C=C/CCCCCCCC1=NC(C)(C)CN1CCO,-38.9% (active)
